From PubChem BioAssay AID1224897 (Sanford-Burnham Center for Chemical Genomics, 2016) come the findings set out here.

Some of the results follow. The source made the active and inactive calls. How the calls were made is not given here.

Chain of Hepatocyte nuclear factor 4-alpha (Homo sapiens) (P41235 whole entry, looked up): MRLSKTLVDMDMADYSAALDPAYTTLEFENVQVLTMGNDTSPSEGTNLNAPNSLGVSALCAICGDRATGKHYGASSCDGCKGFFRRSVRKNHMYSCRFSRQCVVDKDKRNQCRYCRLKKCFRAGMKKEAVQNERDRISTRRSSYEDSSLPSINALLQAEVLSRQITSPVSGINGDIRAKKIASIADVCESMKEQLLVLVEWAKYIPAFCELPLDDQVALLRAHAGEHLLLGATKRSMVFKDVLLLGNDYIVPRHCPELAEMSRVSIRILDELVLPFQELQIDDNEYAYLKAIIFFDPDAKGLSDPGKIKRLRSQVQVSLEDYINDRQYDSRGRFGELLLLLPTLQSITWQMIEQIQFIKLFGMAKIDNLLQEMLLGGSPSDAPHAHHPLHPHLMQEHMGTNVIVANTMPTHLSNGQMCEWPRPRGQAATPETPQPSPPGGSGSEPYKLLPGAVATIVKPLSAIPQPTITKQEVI

This test concerns the target Hepatocyte nuclear factor 4-alpha (Homo sapiens) (UniProt P41235). The experiment in a line: HNF4-alpha DNA association modulation retest – biochemical, fluorescence polarization, FITC-DNA, confirmation (AID 1224897). As to conditions: HNF4A-FITC DNA binding, 1 h, at 12.5 µM, active compounds read high. A general note: In fluorescence polarisation assays a small probe gives low polarisation when free and higher when bound to something large.
In the case of `C/C(=N/Nc1nc(-c2ccccc2)c(CC(=O)O)s1)c1ccccc1`, the activity change was 57.6% (active).
To `CCC(C)N1C(=O)S/C(=C/c2ccc(Sc3nc4ccccc4[nH]3)o2)C1=O` (centres undefined) belongs 76.4% (active).
`Cn1c2ccccc2c2cc(/C=C(\NC(=O)c3ccccc3)C(=O)NCC(=O)O)ccc21`: the activity change is 45.6% (active).
With `Cn1cccc1/C=C1\SC(=S)N(NC(=O)c2ccc(Cl)cc2)C1=O` the figure was 72.5% (active); with `C#CCOCCOCCOCCNc1nc(N2CCN(C(=O)C([C@@H](C)O)n3cc([C@@H](N)CCCCN)nn3)CC2)nc(N2CCN(C(=O)[C@H](CCCCN)n3cc(CN)nn3)CC2)n1` (some centres undefined), 108% (active); with `O=C1/C(=C/c2coc3ccc(O)cc3c2=O)SC(=S)N1c1ccccc1`, 57% (active).
`COc1ccc(-c2nc3cc(C)ccn3c2NC2CCCCC2)cc1SC1CCCCC1`: the activity change is 37.6% (active).
In the case of `Cc1cccc(COc2ccccc2/C=N/Nc2ccc([N+](=O)[O-])cc2)c1`, the activity change was 56.9% (active).
In the case of `Fc1cccc(Cc2c(-c3cccc(Cl)c3)nc3ccc(Br)cn23)c1`, the activity change was 51% (active).
